This is a sample that favours compounds with a hit; in the whole collection about 3.6% have one here.
Abeta yeast res = compounds reversing amyloid beta toxicity in yeast; 410,000 tested, 0.063% active; AID 1347071; Potency, µM (doses to about 46.1 µM), usual class: activators; yeast expressing A-beta42, growth rescue, OD600, 48 h; response scale: 0% DMSO, 100% iron-clioquinol control; further: nearly all actives have a fitted effect of over 55% in size
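Yeast growth medium received pinned compounds, then yeast cells expressing toxic A-beta were added; plates incubated at 30 C for 48 hr. Growth read as absorbance at 600 nm, normalized to DMSO and equimolar FeCl3 plus clioquinol controls.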
FUS yeast rescue = suppressors of FUS proteinopathy in yeast; S. cerevisiae FUS-expressing, growth rescue, OD600, 24 h; Potency, µM (top dose mostly 76.6 µM), hits mostly activators; 390,000 tested, 0.24% active;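 further: plate controls were DMSO vehicle for no effect and reference control for full effect; nearly all actives have a fitted effect of over 55% in size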
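S. cerevisiae expressing FUS from galactose induction served as the toxicity model. Growth after 24hr at 30C, read as absorbance at 600 nm, indicates suppression of toxicity; compounds dosed at several concentrations.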
Mm-Cpn inhibitor = M. maripaludis TRiC chaperonin inhibition | 330,000 tested, 0.031% active | purified Mm-Cpn ATPase, ADP Transcreener TR-FRET | Potency, µM (series often up to 76.9 µM), for the others: top-dose activity, negative = inhibition, most hits filed as inhibitors | AID 504842; further: on the % scale 0 is the no-effect control and ±100 the full control effect; nearly all actives have a fitted effect of over 80% in size
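Purified archaeal chaperonin (25 nM final) was preincubated with compound for 10 min at 37°C, then ATP (10 uM final) was added for 30 min at 37°C in Tris pH 7.4/KCl/MgCl2/DTT buffer. ADP was quantified by HTRF Transcreener TR-FRET.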
aSyn rescue = alpha-synuclein toxicity inhibition in yeast. Yeast expressing alpha-synuclein, growth rescue, BacTiter-Glo, 24 h. Potency, µM (doses to about 46.1 µM), for the others: at the highest dose growth rescue (activation), most hits filed as activators. 370,000 tested, 0.14% active. AID 652106; further: % of control where 0% means no effect; nearly all actives have a fitted effect of over 65% in size
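Rescue of yeast growth: cells expressing toxic alpha-synuclein, induced in galactose at OD600 0.02, incubated with compound 24 h at 30 C. ATP luminescence quantified growth; inhibitors of toxicity appear as activators.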
ClpP mod = qHTS Assay for Activators of ClpP; purified B. subtilis ClpP, FRET peptide cleavage, 20 min; Potency, µM (series often up to 57.5 µM), inactives show at the top dose activity change, negative = active; 340,000 tested, 1.9% active; AID 651965, 2013; active means well fitted falling curve with a large enough effect; inconclusive means small, poorly fitted or top-dose-only effect; inactive means no such curve, though single readings can be large or run the other way; further: the source files actives as falling curves though it sought activators and does not explain the sign; nearly all actives have a fitted effect of over 65% in size
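Buffer: 100 mM Tris/HCl pH8, 100 mM KCl, 0.05% low protease BSA, 2.5% glycerol, 0.01% Tween-20. ClpP 10 microg/mL final; 20 min RT; delta FRET normalized to ADEP and DMSO controls.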
TDP43 rescue = inhibitors of TDP-43 toxicity in yeast; TDP-43 expressing yeast growth rescue, BacTiter-Glo, 24 h; AID 652104; Potency, µM (titrated, usually from 46.1 µM), inactives show at the top dose growth rescue (activation), actives largely listed as activators; 410,000 tested, 1.8% active; further: % of control where 0% means no effect; nearly all actives have a fitted effect of over 50% in size
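Galactose-induced TDP-43 yeast, OD600=0.02, compound pinned; 24 hr, 30 deg C; BacTiter-Glo luminescence for growth. Inhibitors of TDP-43 toxicity read as activators.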
ClpP inh valid = inhibits B. subtilis ClpP protease, hit validation. shares compounds with ClpP mod. Potency, µM (titrated, usually from 57.5 µM), without a hit: at the top dose activity change, negative = inhibition, actives largely listed as inhibitors. 470 tested, 40% active. purified B. subtilis ClpP, FRET-FV substrate cleavage, 20 min; further: on the % scale 0 is the no-effect control and ±100 the full control effect; nearly all actives have a fitted effect of over 70% in size
* hit, by the source's call; i = inactive; ? = inconclusive; · = not tested or not shown; ! = not active in a repeat; [ ] = dose if it differs, or a comment. Unless noted, the call rests on the fitted dose curve; in most records, active means well fitted curve in the direction sought with a large enough effect; inconclusive means small, poorly fitted or top-dose-only effect, or another doubt; inactive means no such curve, though single readings can be large; an effect the other way counts as inactive or inconclusive. Potency means the concentration at half of the fitted maximal effect.

SMILES	Abeta yeast res	FUS yeast rescue	Mm-Cpn inhibitor	aSyn rescue	ClpP mod	TDP43 rescue	ClpP inh valid
O=c1oc2ccccc2cc1-c1nc(-c2cccc(Cl)c2)cs1	i	i	·	·	4.5µM*	13%	?
CCCOc1ccc(C(=O)Nc2ccc3oc(-c4ccc(N(C)C)cc4)nc3c2)cc1	i	i	·	·	1.3µM*	17%	1%
Cc1cccc(NC(=O)CN2C(=O)COc3ccc(S(=O)(=O)Nc4ccccc4)cc32)c1C	i	i	·	·	-2%	7%	·
CCc1ccc(OCC(=O)N(Cc2ccco2)Cc2ccco2)cc1	i	i	·	·	2%	5%	·
Cc1ccc(NC(=O)c2ccc3c(O)c(S(=O)(=O)c4ccccc4)c(=O)[nH]c3c2)cc1Cl	i	i	·	·	-5%	10%	·
CCOC(=O)[C@@H](C)N(C(=O)OC(C)(C)C)S(=O)(=O)N(Cc1ccccc1)[C@@H](C(=O)OC)C(C)C	·	·	·	·	2%	·	·
Cc1ccc(OCC(=O)N(Cc2ccccc2)C(C)(C)C)c([N+](=O)[O-])n1	i	·	1%	5%	-2%	2%	·
Cn1c(SC/C=C/c2ccccc2)nnc1-c1cccnc1	·	i	·	·	·	·	·
CC(=O)Nc1cccc(NC(=O)Nc2ccc(C)c(Cl)c2)c1	i	i	-1%	0%	1.8µM*	12%	0%
Cc1ccc(C)c(Nc2nc3c(S(=O)(=O)c4ccccc4)nnn3c3ccccc23)c1	i	i	1%	7%	55%	-9%	22µM*
O=C(c1cccc(S(=O)(=O)N2CCCCCC2)c1)N1CCN(c2ccccc2F)CC1	i	i	-1%	8%	-3%	?	·
COc1ccc(C(=O)Nc2cccc(N(C)S(C)(=O)=O)c2)cc1OC	i	i	-1%	0%	-1%	-1%	·
COc1cccc(CNC(=O)c2ccc(NC(=O)CC3SC(N4CCCC4)=NC3=O)cc2)c1 (stereo not drawn)	i	·	-5%	0%	2.8µM*	-21%	0%
O=c1c2oc3ccccc3c2n(Cc2ccccc2F)c(=O)n1Cc1ccccc1	i	i	·	·	-14%	8%	·
Cc1cccc(C)c1NC(=O)COC(=O)COc1ccc2c(C)cc(=O)oc2c1	i	·	-2%	-2%	80%	-13%	-28%
COc1cccc2c1cc1c(=O)n(CC(=O)N3CCN(c4ccccc4F)CC3)nc(C)n12	i	i	·	·	7.9µM*	14%	3.1µM*
Cc1ccc(NC(=O)CN2C(=O)CCc3cc(S(=O)(=O)N4CCOCC4)ccc32)cc1N(C)C	i	i	·	·	0%	25%	·
CCOC1(c2ccccc2)OC(=O)c2ccccc21 (stereo not drawn)	i	i	-1%	-13%	0%	4%	·
Cc1nc(N2CCOCC2)c2c(C(=O)NCCc3ccccc3)c(C)oc2n1	i	i	·	·	-4%	12%	·
CCc1ccc(-n2c(=O)c3cccnc3n2CC(=O)Nc2cc(F)ccc2F)cc1	i	i	·	·	4%	0%	·
Cc1ccc(SCc2cc(=O)n3ccsc3n2)c(C)c1	·	·	-1%	·	·	·	·
Oc1ccc(CNc2cccc(C(F)(F)F)c2)c2cccnc12	·	·	2%	·	·	·	·
CN(Cc1ccccc1)C(=O)CSc1nc2ccsc2c(=O)n1-c1ccc(F)cc1	i	i	·	·	-1%	-10%	·
C=C1CCN(c2ccc(C(=O)O)cc2[N+](=O)[O-])CC1	i	i	·	-31%	1%	?	·
OC[C@@H]1[C@@H](c2ccccc2)C(c2cccc(Cl)c2)=NN1c1ccccc1	i	?	-13%	-69%	4%	-80%	·
SMILES	Abeta yeast res	FUS yeast rescue	Mm-Cpn inhibitor	aSyn rescue	ClpP mod	TDP43 rescue	ClpP inh valid
Cc1cccc(N2CCN(C(=O)c3cn(C4CCCCC4)c(=O)c4c3c3ccccc3n4C)CC2)c1C	i	i	·	·	8.9µM*	12%	-23%
Cc1cccc(OCCSc2nc3ccc(NC(=O)COc4ccccc4F)cc3s2)c1	i	i	·	·	-5%	-15%	·
CN(C)S(=O)(=O)c1ccc(C(=O)Nc2nc(-c3cc4ccccc4o3)cs2)cc1	i	i	?	-1%	140%	0%	-25%
Cc1ccc2nc(-c3ccco3)c(Nc3ccccc3)n2c1	i	·	-3%	-10%	3.2µM*!	-15%	?
CCOc1ccc(-c2cc(C(=O)NC(C)c3ccccc3)c3ccccc3n2)cc1 (stereo not drawn)	i	i	·	·	4%	?	·
O=c1c2ccccc2nc2n1CCCCN2	i	i	0%	0%	4µM*	-9%	24µM*
CC1=C(c2ccc(C)c(C)c2)S(=O)(=O)N(Cc2ccc(C(=O)NC(C)c3ccccc3)cc2)C1=O (stereo not drawn)	i	i	·	·	5.6µM*	19%	34µM*
CCOc1ccc2nc(-c3ccccc3)[nH]c2c1	i	i	-4%	-19%	7.1µM*	8%	6.9µM*
O=C(Nc1cccc(Cl)c1)c1nc[nH]c1C(=O)NCc1ccccc1	i	i	-4%	-3%	213%	12%	?
CCOC(=O)c1[nH]c(C)c(CCC(=O)Nc2ccc(C)cc2Cl)c1C	i	i	·	·	2%	21%[9.22 µM]	·
COc1ccc(CCNc2cc(C)nc3c(-c4ccc(Cl)cc4)cnn23)cc1OC	i	?	-18%	12%	8.9µM*	18µM*	24µM*
O=C(NC1CCCCC1)N(Cc1cc2cc3c(cc2[nH]c1=O)OCCO3)CC1CCCO1 (stereo not drawn)	i	i	3%	0%	10µM*	-5%	?
CCc1ccc(-n2nc(C)c3c(C)cc(=O)n(CC(=O)Nc4ccc(OC)c(OC)c4)c32)cc1	i	i	·	·	0%	9%	·
O=c1c(-c2cc3ccccc3[nH]2)nc2ccccc2n1C(CCc1ccccc1)c1nc2ccccc2[nH]1 (stereo not drawn)	?	?	·	29%	32%	?	7%
COc1cc2c(cc1NC(=O)CN1CCN(S(=O)(=O)c3ccccc3F)CC1)oc1ccccc12	i	i	1%	2%	3.5µM*	-16%	?
O=C(O)C1=CC(=C(c2ccc(O)c(C(=O)O)c2)c2ccc(O)c(C(=O)O)c2)C=CC1=O	·	·	?	-33%	4%	·	?
CCC(C(=O)NCc1cc(OC)ccc1OC)n1nc(C)c2sc3ccccc3c2c1=O (stereo not drawn)	i	i	·	·	77%	13%	·
